Consider 6 molecules from PubChem BioAssay (NCATS).

“And” between values parts separate entries of the source, which are not always exact repeats. Identical values can stand only once. Results filed as inconclusive are left out. The source made the active and inactive calls. Unless noted, the call rests on the fitted dose curve; in most records, active means well fitted curve in the direction sought with a large enough effect; inconclusive means small, poorly fitted or top-dose-only effect, or another doubt; inactive means no such curve, though single readings can be large; an effect the other way counts as inactive or inconclusive.

Experiment [1] in a line: AP1 Signaling Pathway (AID 357; active means well fitted curve in either direction with a large enough effect, not every such curve was filed as active; further: on the % scale 0 is the no-effect control and ±100 the full control effect). The following applies: ME-180 AP-1-bla reporter, EGF-induced, beta-lactamase ratio, 5 h. In a few lines: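 Cells are seeded overnight, exposed to compound titrations and an EC50 level of EGF for 5 hours at 37 °C, then loaded with CCF4 dye for 2.5 hours. Beta-lactamase activity under the AP-1 element is read as a blue/green ratio.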
For experiment [2], the target named is Cytochrome P450 1A2 (Homo sapiens) (UniProt P05177). The experiment in a line: p450-cyp1a2 (AID 410; calls by dose curve; further: potency means the concentration at half of the fitted maximal effect;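 on activity change, negative = inhibition: -100% = full effect of reference inhibitor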). In a few lines:
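Luminescent demethylation readout: Luciferin-ME (100uM, equal to Km) turned over by 20nM CYP1A2 for 60 min at room temperature after NADPH regeneration addition, following 10 min compound preincubation. Normalization used 57 uM furafylline as full inhibition.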

Experiment [3] can be described thus: Stat Signaling Pathway (AID 446; active means well fitted curve in either direction with a large enough effect, not every such curve was filed as active;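 further: ME-180 cervical cancer cells given 40 pM IL-6 alongside compound; SIE-controlled beta-lactamase reporter measured as 460/530 nm FRET emission ratio; on the % scale 0 is the no-effect control and ±100 the full control effect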). The following applies: ME-180 (cervical carcinoma) SIE beta-lactamase reporter, IL-6 stimulated, 5 h. In a few lines:
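Compound effects on IL-6-induced STAT reporter activity were measured in ME-180 cells. After overnight culture, cells were co-treated with 40 pM IL-6 for 5 hrs before beta-lactamase substrate loading at room temperature.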

Experiment [4] addresses Mitogen-activated protein kinase 10 (Mus musculus) (UniProt Q61831). The experiment in a line: JNK3 AlphaScreen Assay (AID 530; active means well fitted curve in either direction with a large enough effect, not every such curve was filed as active;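 further: kinase came from lysate of stimulated human HepG2 cells; signal reports phosphorylation of biotinylated GST-cJun 1-79 at Ser73 with 10 µM ATP; on the % scale 0 is the no-effect control and ±100 the full control effect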). In a few lines:
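Activity was read by AlphaScreen after JNK3-containing HepG2 lysate (cytokine pre-activated) phosphorylated biotinylated GST-cJun with 10 uM ATP at room temperature. Phospho-Ser73 cJun antibody with Protein-A acceptor beads provided detection.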
A general note: Alpha assays give light when donor and acceptor beads are brought close together.

Experiment [5] deals with 3',5'-cyclic-AMP phosphodiesterase 4B (Homo sapiens) (UniProt Q07343). The experiment can be described thus: qHTS Assay for Inhibitors of PDE-IV (AID 607; active means well fitted activation curve with a large enough effect in the main read-out, with a control signal flat, not every such curve was filed as active; further: % of control where 0% means no effect). In a few lines:
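ACTOne HEK293 cells carry a modified cAMP-gated CNG channel and express endogenous PDE4; plated 1000 cells/well, compounds up to 22.9 uM final. Membrane-potential dye fluorescence (ex 535/em 590) was read; parental cells received 10 uM forskolin + 100 uM RO 20-1724.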
For orientation: In qHTS, concentration-response curves come from the screen itself.

Experiment [6] concerns the target Guanine nucleotide-binding protein G(i) subunit alpha-1 (Homo sapiens) (UniProt P63096). The experiment can be described thus: qHTS Assay for Inhibitors of RGS12 GoLoco Motif Activity (Green Fluorophore) (AID 879).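 Further: 0% = labeled peptide with Gαi1 and full inhibition = labeled peptide alone without protein; negative values mean loss of peptide binding seen as reduced polarization.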 In a few lines: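 A drop in FITC polarization marked displacement of the FITC-tagged RGS12 GoLoco peptide (10 nM) from Gαi1 (50 nM). Compounds were incubated 10 min at room temperature in Tris pH 7.5 buffer containing 150 mM NaCl, 0.1 mM GDP and 0.05% NP40; unlabeled peptide titration served as control.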

Experiment [7] can be described thus: qHTS Assay for Identification of Small Molecule Agonists for Thrombopoietin (TPO) Signaling Pathway (AID 917). Further: on the % scale 0 is the no-effect control and ±100 the full control effect. In a few lines: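 Stimulation at the TPO EC50 (26 pM final) was used to detect activators. Ba/F3 mouse cells bearing human TPO receptor and a luciferase reporter under the Glycoprotein IIb promoter were exposed to compounds for 24 hrs at 37 C.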
For experiment [8], the target named is Pyruvate kinase (Leishmania mexicana) (UniProt Q27686). The experiment in a line: qHTS Validation Assay for Inhibitors of Leishmania Mexicana Pyruvate Kinase (AID 945).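 Further: 0% = DMSO only neutral control wells.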 In a few lines: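 Eight-point qHTS titrations in triplicate, data normalized to DMSO neutral control. Reaction: 0.2 nM LmPYK E451W mutant, 0.5 mM PEP, 0.1 mM ADP, 7 mM MgCl2, pH 7.2, one hour at room temperature; luminescent ATP detection.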

The target in experiment [9] is Alpha-galactosidase A (Homo sapiens) (UniProt P06280). The experiment can be described thus: Counterscreen for Glucocerebrosidase Inhibitors: qHTS Assay for Human alpha-Galactosidase at pH 4.5 (AID 992). Further: 0% is about no effect. In a few lines:
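Citrate buffer pH 4.5, Tween-20 0.005%. Enzyme 2 nM, substrate 80 uM, 20 min RT. Stop pH 10. Fluorescence Ex 365/Em 440. AC50 by Hill fit.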
(Counterscreens check selectivity or assay interference.)

Experiment [10] concerns the target alpha-glucosidase (Oryza sativa, rice) (UniProt Q653V4). The experiment in a line: Counterscreen for Glucocerebrosidase Inhibitors: qHTS Assay for Rice alpha-Glucosidase at pH 5.0 (AID 997).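 Further: 0% = full activity with enzyme and -100% = basal without enzyme.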 In a few lines: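 Endpoint fluorogenic assay at pH 5.0: compounds (0.7 nM to 77 uM) titrated against 4 nM rice enzyme and 400 uM 4-MU-alpha-glucoside for 20 min at room temperature; NaOH/glycine stop, read ex 365/em 440 nm, Hill-fitted AC50.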

A short description of experiment [11]: qHTS Assay for Lipid Storage Modulators (AID 1519; calls by dose curve). Particulars: Drosophila S3 cells, BODIPY lipid droplet/cell ratio, laser cytometry, cells loaded with oleic acid. In a few lines:
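Cells seeded at 5,000 per well were treated with compounds over a concentration series and loaded with oleic acid (400 uM, as added). Lipid droplet fluorescence (488 nm excitation, 500-530 nm channel) was read by laser-scanning cytometry and normalized to 20 uM Triacsin C.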

Experiment [12] deals with Ubiquitin carboxyl-terminal hydrolase 1 (Homo sapiens) (UniProt O94782). The experiment in a line: Inhibitors of USP1/UAF1: Pilot qHTS (AID 504865).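 Further: rhodamine fluorescence freed from ubiquitin-rhodamine substrate followed over time; top concentration of the series differs between compounds; on the % scale 0 is the no-effect control and ±100 the full control effect; nearly all actives have a fitted effect of over 35% in size.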 In a few lines: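 USP1/UAF1 complex at 1 nM preincubated 15 min at room temperature with compound, then Ub-Rho substrate added at 150 nM final. Fluorescence (480/540 nm) read kinetically in 50 mM HEPES pH 7.8, 0.5 mM EDTA, 1 mM TCEP, 0.1 mg/ml BSA, 0.01% Tween-20.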

In experiment [13] the target is DNA dC->dU-editing enzyme APOBEC-3G (Homo sapiens) (UniProt Q9HC16). The experiment in a line: qHTS for inhibitors of Vif-A3G interactions: Validation (AID 588379). Further: 0% is about no effect. In a few lines: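 Yellow fluorescence (Ex 488, Em 500-530) of Vif-coexpressing HeLa A3G-eYFP cells, scanned by Acumen cytometer, reports blocked A3G degradation. Cells plated at 700/well overnight at 37 deg C before compound addition, then a further overnight compound incubation at 37 deg C.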

Experiment [14] concerns Zika virus NS2B-NS3 protease. The experiment can be described thus: Primary screen GU AMC qHTS for Zika virus inhibitors (AID 1347154).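 Further: 0% = no-inhibitor control and -100% = no-enzyme control; nearly all actives have a fitted effect of over 70% in size.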 In a few lines: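 Unlinked Zika NS2B hydrophilic domain–NS3 protease complex at 25 nM in 10 mM Tris-HCl pH 8.0, 0.01% Tween 20, with an AMC peptide substrate. Fluorescence change (340/450 nm) over 15 min at room temperature, normalized to controls, fitted to 4-parameter Hill.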

Experiment [15] in a line: Primary qHTS for small molecule stabilizers of the endoplasmic reticulum resident proteome: Secreted ER Calcium Modulated Protein (SERCaMP) assay (AID 1508630). Further: on the % scale 0 is the no-effect control and ±100 the full control effect. In a few lines:
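The SH-SY5Y reporter protocol was run at 3 concentrations up to 38.3 uM (primary) or 11 concentrations (follow-up): 16 h compound, 100 nM thapsigargin for 4 h, then extracellular luciferase luminescence.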

Experiment [16] in a line: NFAT Signaling Pathway (AID 444; active means well fitted curve in either direction with a large enough effect, not every such curve was filed as active). Particulars: Jurkat NFAT-bla M1, carbachol, beta-lactamase ratio, 5 h. In a few lines:
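Jurkat cells with NFAT-driven β-lactamase reporter and co-expressed M1 receptor, stimulated with carbachol (final 1 uM, ~EC50), compound titration, 5 h at 37 °C. CCF4 loaded 1 h at RT; 460/530 nm ratio gave %activity and AC50.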

In experiment [17] the target is Glucocorticoid receptor (Homo sapiens) (UniProt P04150). The experiment in a line: GR-GFP Redistribution (AID 450;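 active means compounds whose dose series gives a full or clear partial fitted curve of increased nuclear translocation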; further: potency means the concentration at half of the fitted maximal effect). The following applies: U2OS GR-GFP nuclear translocation, laser cytometry, 2 h.
Experiment [18] shares this target. The experiment can be described thus: GR-EFC Redistribution (AID 451; calls by dose curve; further: potency means the concentration at half of the fitted maximal effect). Particulars: CHO-K1 GR-EFC translocation, beta-gal luminescence, 2 h. In a few lines: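 CHO-K1 cells expressing nuclear EA and GR-ED fragments of b-gal; compounds titrated up to 46 uM final, 2 h at 37 C. GR nuclear translocation read as complemented b-gal luminescence after 1 h RT detection.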

In experiment [19] the target is Cytochrome P450 3A4 (Homo sapiens) (UniProt P08684). The experiment can be described thus: qHTS Assay for Activators of Cytochrome P450 3A4 (AID 885). Further: nearly all actives have a fitted effect of over 65% in size. In a few lines: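 CYP3A4 activity: Luciferin-PPXE O-dealkylation, 25uM substrate, 200mM KPO4, RT throughout. Read-out is luciferase luminescence; higher values reflect activation.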
Where [20] appears, read: measured here: cell count channel max response.
Where [21] appears, read: measured here: lipid channel max response.

Chain of Ubiquitin carboxyl-terminal hydrolase 1 (Homo sapiens) (O94782 whole entry, looked up): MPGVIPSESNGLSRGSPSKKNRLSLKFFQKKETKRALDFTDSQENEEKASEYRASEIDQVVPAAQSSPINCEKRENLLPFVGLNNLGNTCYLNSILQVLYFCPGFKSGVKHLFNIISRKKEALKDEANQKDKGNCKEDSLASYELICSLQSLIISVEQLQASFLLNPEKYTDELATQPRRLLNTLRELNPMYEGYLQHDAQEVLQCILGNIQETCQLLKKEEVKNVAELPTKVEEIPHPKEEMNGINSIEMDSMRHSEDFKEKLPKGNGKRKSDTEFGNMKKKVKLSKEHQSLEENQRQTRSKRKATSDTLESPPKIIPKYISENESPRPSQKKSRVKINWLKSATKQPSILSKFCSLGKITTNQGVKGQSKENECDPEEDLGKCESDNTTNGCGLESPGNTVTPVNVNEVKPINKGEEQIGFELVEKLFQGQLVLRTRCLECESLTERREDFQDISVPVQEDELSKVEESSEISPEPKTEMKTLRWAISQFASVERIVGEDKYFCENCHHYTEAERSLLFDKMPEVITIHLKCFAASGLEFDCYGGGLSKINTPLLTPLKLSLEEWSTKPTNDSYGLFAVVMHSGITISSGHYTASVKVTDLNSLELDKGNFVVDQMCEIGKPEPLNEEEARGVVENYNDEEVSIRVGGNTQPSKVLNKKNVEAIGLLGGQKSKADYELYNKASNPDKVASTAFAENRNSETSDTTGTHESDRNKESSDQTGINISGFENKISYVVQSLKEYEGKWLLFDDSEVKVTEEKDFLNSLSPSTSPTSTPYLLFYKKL
Chain of 3',5'-cyclic-AMP phosphodiesterase 4B (Homo sapiens) (Q07343 whole entry, looked up): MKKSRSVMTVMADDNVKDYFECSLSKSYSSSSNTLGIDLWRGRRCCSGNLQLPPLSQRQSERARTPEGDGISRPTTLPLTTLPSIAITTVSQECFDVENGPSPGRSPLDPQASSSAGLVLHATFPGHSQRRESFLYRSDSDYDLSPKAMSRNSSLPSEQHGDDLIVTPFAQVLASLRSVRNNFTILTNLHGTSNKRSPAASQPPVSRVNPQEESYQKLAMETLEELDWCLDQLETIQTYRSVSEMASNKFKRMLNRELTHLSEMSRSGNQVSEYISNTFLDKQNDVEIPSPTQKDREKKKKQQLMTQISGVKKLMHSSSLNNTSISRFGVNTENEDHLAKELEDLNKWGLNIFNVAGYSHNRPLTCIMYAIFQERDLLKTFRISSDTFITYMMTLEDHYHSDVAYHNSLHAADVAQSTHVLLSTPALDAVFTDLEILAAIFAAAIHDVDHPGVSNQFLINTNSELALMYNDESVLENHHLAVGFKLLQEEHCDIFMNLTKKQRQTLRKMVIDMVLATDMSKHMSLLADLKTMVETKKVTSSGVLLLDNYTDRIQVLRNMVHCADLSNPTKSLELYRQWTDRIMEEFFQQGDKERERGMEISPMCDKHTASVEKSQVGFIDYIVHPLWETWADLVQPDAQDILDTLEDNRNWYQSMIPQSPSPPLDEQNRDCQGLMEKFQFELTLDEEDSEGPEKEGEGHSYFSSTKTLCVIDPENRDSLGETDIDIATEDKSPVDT
Chain of Alpha-galactosidase A (Homo sapiens) (P06280 whole entry, looked up): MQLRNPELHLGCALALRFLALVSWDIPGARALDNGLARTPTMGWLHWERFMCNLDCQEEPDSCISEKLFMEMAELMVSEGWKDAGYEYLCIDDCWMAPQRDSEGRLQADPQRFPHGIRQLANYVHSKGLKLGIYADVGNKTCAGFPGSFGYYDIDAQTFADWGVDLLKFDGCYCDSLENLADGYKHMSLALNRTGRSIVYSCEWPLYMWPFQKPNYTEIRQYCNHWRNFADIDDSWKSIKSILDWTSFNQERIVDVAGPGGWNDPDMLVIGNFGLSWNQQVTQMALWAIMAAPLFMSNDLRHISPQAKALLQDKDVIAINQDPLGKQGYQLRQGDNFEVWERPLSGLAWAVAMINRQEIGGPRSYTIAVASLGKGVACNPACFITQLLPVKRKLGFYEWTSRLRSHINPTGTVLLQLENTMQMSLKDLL
Chain of Cytochrome P450 1A2 (Homo sapiens) (P05177 whole entry, looked up): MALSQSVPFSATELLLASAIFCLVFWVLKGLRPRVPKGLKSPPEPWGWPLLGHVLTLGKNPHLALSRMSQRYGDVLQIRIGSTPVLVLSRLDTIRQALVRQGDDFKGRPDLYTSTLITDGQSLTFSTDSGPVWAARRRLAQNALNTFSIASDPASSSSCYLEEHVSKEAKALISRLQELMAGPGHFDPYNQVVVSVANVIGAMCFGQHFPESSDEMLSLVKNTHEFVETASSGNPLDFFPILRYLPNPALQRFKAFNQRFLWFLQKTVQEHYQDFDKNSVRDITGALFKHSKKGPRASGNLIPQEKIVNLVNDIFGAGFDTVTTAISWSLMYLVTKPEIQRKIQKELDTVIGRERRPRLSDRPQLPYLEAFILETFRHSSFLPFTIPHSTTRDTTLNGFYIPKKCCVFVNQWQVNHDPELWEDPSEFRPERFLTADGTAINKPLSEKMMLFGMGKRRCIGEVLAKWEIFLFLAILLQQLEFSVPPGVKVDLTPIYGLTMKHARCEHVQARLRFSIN
Chain of Pyruvate kinase (Leishmania mexicana) (Q27686 2-499 E452W): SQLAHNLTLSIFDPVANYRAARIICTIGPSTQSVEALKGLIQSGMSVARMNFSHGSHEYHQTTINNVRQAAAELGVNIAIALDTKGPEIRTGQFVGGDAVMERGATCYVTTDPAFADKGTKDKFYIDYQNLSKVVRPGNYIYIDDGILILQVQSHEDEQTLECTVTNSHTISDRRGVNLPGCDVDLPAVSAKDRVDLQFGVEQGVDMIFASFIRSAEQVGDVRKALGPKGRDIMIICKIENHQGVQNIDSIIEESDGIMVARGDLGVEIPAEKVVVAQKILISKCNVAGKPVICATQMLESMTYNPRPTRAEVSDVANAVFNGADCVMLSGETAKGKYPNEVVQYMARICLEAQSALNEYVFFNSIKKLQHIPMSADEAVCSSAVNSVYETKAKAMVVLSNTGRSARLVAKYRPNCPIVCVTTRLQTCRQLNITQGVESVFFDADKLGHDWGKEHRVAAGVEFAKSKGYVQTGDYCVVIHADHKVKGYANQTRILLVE
Chain of Glucocorticoid receptor (Homo sapiens) (P04150 whole entry, looked up, the tested form may be a part): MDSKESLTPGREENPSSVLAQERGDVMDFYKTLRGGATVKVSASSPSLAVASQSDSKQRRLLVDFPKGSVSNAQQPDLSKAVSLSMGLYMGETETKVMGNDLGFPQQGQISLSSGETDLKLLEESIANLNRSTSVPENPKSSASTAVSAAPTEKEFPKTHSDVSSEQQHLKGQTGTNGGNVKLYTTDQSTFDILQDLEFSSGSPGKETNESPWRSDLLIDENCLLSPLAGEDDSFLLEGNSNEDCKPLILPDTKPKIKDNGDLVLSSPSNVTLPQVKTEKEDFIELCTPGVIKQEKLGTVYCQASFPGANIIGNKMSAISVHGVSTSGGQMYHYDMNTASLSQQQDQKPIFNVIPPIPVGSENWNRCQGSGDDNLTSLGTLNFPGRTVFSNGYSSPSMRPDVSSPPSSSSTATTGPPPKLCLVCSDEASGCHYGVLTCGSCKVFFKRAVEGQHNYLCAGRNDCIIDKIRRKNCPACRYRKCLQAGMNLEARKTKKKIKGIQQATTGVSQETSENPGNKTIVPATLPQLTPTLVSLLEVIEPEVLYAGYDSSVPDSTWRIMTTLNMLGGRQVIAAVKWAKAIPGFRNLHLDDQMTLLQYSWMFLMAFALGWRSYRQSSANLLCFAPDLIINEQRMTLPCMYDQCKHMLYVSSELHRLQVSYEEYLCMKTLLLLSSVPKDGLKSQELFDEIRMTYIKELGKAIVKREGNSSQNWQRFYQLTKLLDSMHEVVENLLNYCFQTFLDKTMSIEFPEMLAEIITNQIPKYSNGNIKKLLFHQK
Chain of Guanine nucleotide-binding protein G(i) subunit alpha-1 (Homo sapiens) (P63096 whole entry, looked up): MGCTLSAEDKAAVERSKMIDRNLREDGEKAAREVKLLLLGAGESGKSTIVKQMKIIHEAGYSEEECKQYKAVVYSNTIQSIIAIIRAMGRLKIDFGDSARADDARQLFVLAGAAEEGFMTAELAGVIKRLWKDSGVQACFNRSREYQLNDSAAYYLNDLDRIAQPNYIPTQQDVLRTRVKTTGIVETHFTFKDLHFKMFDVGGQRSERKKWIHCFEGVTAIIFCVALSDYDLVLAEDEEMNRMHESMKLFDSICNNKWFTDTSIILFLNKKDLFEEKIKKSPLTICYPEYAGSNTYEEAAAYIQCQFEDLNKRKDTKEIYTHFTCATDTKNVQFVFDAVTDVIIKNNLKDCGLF
Chain of DNA dC->dU-editing enzyme APOBEC-3G (Homo sapiens) (Q9HC16 whole entry, looked up): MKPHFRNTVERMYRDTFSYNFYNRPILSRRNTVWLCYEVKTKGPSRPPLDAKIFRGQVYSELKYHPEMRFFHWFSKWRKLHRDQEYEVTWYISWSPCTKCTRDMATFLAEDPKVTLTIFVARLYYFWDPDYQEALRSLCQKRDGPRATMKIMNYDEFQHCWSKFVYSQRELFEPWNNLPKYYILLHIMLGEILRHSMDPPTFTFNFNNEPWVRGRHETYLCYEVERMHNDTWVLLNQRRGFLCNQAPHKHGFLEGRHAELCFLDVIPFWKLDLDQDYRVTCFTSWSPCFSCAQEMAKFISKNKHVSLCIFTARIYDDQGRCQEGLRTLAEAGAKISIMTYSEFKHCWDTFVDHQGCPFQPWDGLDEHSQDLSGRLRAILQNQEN
Chain of Cytochrome P450 3A4 (Homo sapiens) (P08684 whole entry, looked up): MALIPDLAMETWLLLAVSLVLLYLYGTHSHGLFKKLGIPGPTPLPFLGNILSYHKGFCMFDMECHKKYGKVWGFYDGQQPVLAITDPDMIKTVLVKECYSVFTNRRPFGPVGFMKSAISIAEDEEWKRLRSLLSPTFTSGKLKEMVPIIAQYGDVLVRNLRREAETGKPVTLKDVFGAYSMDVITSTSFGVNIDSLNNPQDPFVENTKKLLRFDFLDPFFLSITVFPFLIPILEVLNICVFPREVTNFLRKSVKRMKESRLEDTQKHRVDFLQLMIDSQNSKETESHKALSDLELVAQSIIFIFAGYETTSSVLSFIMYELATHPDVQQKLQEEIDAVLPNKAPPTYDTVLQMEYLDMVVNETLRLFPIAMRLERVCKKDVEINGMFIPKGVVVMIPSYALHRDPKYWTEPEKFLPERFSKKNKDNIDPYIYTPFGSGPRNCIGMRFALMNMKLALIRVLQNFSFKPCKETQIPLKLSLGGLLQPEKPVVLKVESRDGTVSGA

Turning to `CNCC[C@H](Oc1ccccc1OC)c1ccccc1`, the activity change, negative = inhibition in experiment [1] (at 38 µM (top of the series)) is 26.3% (inactive); in experiment [11] (at 25.7 µM (top of the series)), -2.76% (inactive). Also, the Potency in [2] is 12.6 µM (active) and 10 µM (active) and 15.8 µM (active). The figures for the activity, negative = inhibition in experiment [3] (at 17.2 µM (top of the series)) and in experiment [3] (at 38 µM (top of the series)) were -0.439% (inactive) and 4.82% (inactive), respectively. Besides, the Potency result in experiment [4], in experiment [5], in [7], in [8], in [12] and in experiment [13] was “inactive” each time. Moreover, the Potency entry in experiment [14] and in experiment [15] was “inactive” in each case. For the same molecule, the molecule was classed as inactive in experiment [6], in [9] and in experiment [10]. The max response in experiment [11] (setting [20]) was -10.8%; in [11] (setting [21]), -15.9%.
For `N[C@@H](CO)C(=O)O`, the activity change, negative = inhibition in experiment [1] (at 38 µM (top of the series)) was 6.64% (inactive); in experiment [16] (at 38 µM (top of the series)) it was 1.99% (inactive); in experiment [11] (at 57.5 µM (top of the series)) it was -1.57% (inactive). Further, the Potency result in experiment [2], in [4], in experiment [5], in experiment [7], in experiment [8] and in [12] was “inactive” each time. In addition, the Potency result in experiment [14] and in [15] was “inactive” throughout. The activity, negative = inhibition in experiment [3] (at 38 µM (top of the series)) was -12.9% (inactive). Further, the Potency in experiment [17] and in [18] was > 46 µM (inactive) each time. Besides, the call in experiment [6], in [9] and in [10] was inactive. The max response is 0.892% in [11] (setting [20]) and -1.78% in experiment [11] (setting [21]).
Take `C[C@](N)(C(=O)O)c1ccc(-c2nn[nH]n2)cc1`: the figures for the Potency in [2], in [17] and in experiment [18] were 39.8 µM (active), > 46 µM (inactive) and > 46 µM (inactive), respectively. Moreover, the Potency result in experiment [4], in experiment [12], in [13], in experiment [14] and in experiment [15] was “inactive” each time. Also, the activity change, negative = inhibition in experiment [11] (at 57.5 µM (top of the series)) was 7.08% (inactive). Also, the max response in [11] (setting [20]) came out at 7.75%; in [11] (setting [21]) it was 14.3%.
In the case of `N[C@H](Cc1cnc[nH]1)C(=O)O`, the activity change, negative = inhibition in experiment [11] (at 57.5 µM (top of the series)) is -0.699% (inactive). For the same molecule, the max response was -9.8% in experiment [11] (setting [20]) and -11.7% in [11] (setting [21]). For the same molecule, the Potency result in experiment [12], in experiment [13], in [14] and in experiment [15] was “inactive” each time.
As for `NCCC(=O)O`, the Potency entry in experiment [2], in experiment [4], in experiment [5], in [12], in experiment [14] and in experiment [15] was “inactive” in each case. For the same molecule, the Potency in experiment [17] and in experiment [18] was > 46 µM (inactive) each time. In [11] (at 57.5 µM (top of the series)), the activity change, negative = inhibition is -2.51% (inactive). The max response in experiment [11] (setting [20]) was -17.6%; in experiment [11] (setting [21]), -21.9%.
Take `C[C@@H](CCc1ccc(O)cc1)NCCc1ccc(O)c(O)c1`: the activity change, negative = inhibition in experiment [1] (at 17.2 µM (top of the series)) was 1.11% (inactive); in experiment [1] (at 38 µM (top of the series)) it was -3.98% (inactive); in experiment [16] (at 17.2 µM (top of the series)) it was -17.4% (inactive); in [16] (at 38 µM (top of the series)), -12.7% (inactive); in [11] (at 25.7 µM (top of the series)) it was 0.472% (inactive). For the same molecule, the Potency entry in experiment [2], in experiment [4], in experiment [5], in experiment [19], in experiment [8] and in experiment [12] was “inactive” throughout. The Potency result in [14] and in experiment [15] was “inactive” throughout. Further, the results for the activity, negative = inhibition in experiment [3] (at 17.2 µM (top of the series)) and in [3] (at 38 µM (top of the series)) were 13.9% (inactive) and -16.8% (inactive), respectively. In addition, the Potency in experiment [17] is > 46 µM (inactive) and > 20.6 µM (inactive); in [18] it was > 46 µM (inactive) and > 20.6 µM (inactive). Moreover, the call in [6], in experiment [9] and in experiment [10] was inactive. Also, the max response came out at 1.22% in experiment [11] (setting [20]) and 2.79% in experiment [11] (setting [21]).
